# Results taken from PubChem BioAssay.
# A number with no mark means an inactive call. For some assays here: Entries with a potency or affinity are not part of this list. Active and inactive are the calls of the source. Unless noted, the rule behind the calls is not given here.
# Assays:
# [1] = antimalarial activity against Dd2 strain (AID 2302;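 active = growth inhibition above 50% at the single 2 µM test dose, taken to imply half-maximal potency below 2 µM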;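 note: 0% = DMSO untreated growth and 100% = chloroquine plus artemisinin killed control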); settings: P. falciparum Dd2 in RBCs, LDH growth readout, 72 h; at 2 µM; hits give high values
# [2] = human hepatoma cell viability loss – ATP luminescence, cytotoxicity control for P. falciparum antimalarial project, primary screen (AID 2303;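 active = inhibition above 50%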;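 note: 0% = DMSO wells and 100% = digitonin-killed cells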); settings: HepG2 viability, 24-48 h, at 10 µM, hits give high values
# [3] = molecular target: L-lactate dehydrogenase (Plasmodium falciparum (isolate CDC / Honduras)) (UniProt Q27743); test: PfLDH activity inhibition – cell lysate, 3D7 strain, counter-screen for P. falciparum growth inhibition project (AID 2304);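 note: 0% = vehicle and 100% = reference inhibitor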; settings: P. falciparum 3D7 crude extract, LDH APAD/NBT absorbance; at 2 µM; hits give high values
# [4] = inhibition of 3D7 malaria parasite growth – strain 3D7 (AID 2306);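 note: 0% = DMSO wells and 100% = chloroquine plus artemisinin control wells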; settings: P. falciparum 3D7 erythrocytic growth, LDH absorbance, 72 h; at 2 µM; hits give high values
# [5] = molecular target: Calcium-dependent protein kinase 1 (Plasmodium falciparum (isolate 3D7)) (UniProt P62344); test: PfCDPK1 kinase inhibitors, biochemical, TCAMS library (AID 1159585; cut-off not given, nearly all actives have IC50 up to about 0.98 µM;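 note: inhibitors leave more ATP so luminescence rises with inhibition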); settings: recombinant PfCDPK1, Kinase-Glo ATP depletion luminescence
# [6] = molecular target: Plasmodium falciparum protein kinase 6 (PK6, PF3D7_1337100) (UniProt Q8IDW1); test: PfPK6 kinase inhibitors, biochemical, TCAMS library (AID 1159586); settings: recombinant PfPK6, Kinase-Glo ATP depletion luminescence
# [7] = molecular target: Protein kinase 7 (PK7), Plasmodium falciparum 3D7 (PF3D7_0213400) (UniProt Q7YTF7); test: inhibition of Plasmodium PK7 catalytic activity – biochemical, TCAMS antimalarial set, Kinase-Glo luminescence (AID 1159587); settings: recombinant PfPK7, Kinase-Glo ATP depletion luminescence
# [8] = molecular target: Calcium-dependent protein kinase 4 (Plasmodium falciparum (isolate 3D7)) (UniProt Q8IBS5); test: PfCDPK4 kinase inhibitors, biochemical, TCAMS library (AID 1159588; cut-off not given, nearly all actives have IC50 up to about 0.91 µM); settings: recombinant PfCDPK4, Kinase-Glo ATP depletion luminescence
# Chain of Calcium-dependent protein kinase 4 (Plasmodium falciparum (isolate 3D7)) (Q8IBS5 whole entry, looked up): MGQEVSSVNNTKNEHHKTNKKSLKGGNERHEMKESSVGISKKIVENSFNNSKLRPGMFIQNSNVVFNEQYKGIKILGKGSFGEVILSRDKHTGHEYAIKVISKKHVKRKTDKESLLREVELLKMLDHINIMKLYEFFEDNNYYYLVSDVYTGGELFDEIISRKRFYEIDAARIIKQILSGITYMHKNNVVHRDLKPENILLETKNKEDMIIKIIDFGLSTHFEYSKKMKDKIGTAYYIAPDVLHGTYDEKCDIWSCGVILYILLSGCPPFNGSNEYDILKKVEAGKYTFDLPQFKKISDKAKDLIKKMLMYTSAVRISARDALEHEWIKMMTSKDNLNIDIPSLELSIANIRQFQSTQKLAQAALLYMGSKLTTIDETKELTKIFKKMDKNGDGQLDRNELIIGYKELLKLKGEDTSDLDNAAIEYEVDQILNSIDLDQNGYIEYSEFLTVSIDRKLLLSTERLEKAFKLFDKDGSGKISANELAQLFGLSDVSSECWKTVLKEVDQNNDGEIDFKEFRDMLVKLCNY
# Chain of L-lactate dehydrogenase (Plasmodium falciparum (isolate CDC / Honduras)) (Q27743 whole entry, looked up): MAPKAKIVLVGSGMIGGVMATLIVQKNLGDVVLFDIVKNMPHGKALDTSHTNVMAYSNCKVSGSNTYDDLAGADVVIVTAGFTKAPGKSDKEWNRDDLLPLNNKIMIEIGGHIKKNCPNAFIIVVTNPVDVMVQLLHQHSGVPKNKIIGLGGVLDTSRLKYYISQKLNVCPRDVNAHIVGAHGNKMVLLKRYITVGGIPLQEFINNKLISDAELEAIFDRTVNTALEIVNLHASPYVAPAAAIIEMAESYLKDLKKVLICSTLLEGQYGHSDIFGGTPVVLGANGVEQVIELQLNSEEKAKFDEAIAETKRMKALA
# Chain of Plasmodium falciparum protein kinase 6 (PK6, PF3D7_1337100) (Q8IDW1 1-305): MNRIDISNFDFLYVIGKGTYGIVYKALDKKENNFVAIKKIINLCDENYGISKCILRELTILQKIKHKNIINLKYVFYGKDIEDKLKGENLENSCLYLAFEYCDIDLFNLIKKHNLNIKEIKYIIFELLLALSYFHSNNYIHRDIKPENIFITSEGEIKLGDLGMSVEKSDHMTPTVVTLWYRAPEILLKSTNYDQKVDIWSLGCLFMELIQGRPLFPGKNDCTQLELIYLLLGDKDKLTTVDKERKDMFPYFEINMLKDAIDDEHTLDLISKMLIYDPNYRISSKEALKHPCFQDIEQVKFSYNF
# Chain of Protein kinase 7 (PK7), Plasmodium falciparum 3D7 (PF3D7_0213400) (Q7YTF7 1-343): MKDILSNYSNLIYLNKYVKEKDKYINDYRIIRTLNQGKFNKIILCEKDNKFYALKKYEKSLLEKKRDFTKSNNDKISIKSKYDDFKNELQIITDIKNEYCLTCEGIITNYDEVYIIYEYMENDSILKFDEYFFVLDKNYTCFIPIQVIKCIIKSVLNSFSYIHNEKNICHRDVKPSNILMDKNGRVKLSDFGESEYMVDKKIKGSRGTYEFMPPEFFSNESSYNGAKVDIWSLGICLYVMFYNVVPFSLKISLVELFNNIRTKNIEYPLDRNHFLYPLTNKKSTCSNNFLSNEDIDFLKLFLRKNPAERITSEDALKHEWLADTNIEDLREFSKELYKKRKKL
# Chain of Calcium-dependent protein kinase 1 (Plasmodium falciparum (isolate 3D7)) (P62344 whole entry, looked up): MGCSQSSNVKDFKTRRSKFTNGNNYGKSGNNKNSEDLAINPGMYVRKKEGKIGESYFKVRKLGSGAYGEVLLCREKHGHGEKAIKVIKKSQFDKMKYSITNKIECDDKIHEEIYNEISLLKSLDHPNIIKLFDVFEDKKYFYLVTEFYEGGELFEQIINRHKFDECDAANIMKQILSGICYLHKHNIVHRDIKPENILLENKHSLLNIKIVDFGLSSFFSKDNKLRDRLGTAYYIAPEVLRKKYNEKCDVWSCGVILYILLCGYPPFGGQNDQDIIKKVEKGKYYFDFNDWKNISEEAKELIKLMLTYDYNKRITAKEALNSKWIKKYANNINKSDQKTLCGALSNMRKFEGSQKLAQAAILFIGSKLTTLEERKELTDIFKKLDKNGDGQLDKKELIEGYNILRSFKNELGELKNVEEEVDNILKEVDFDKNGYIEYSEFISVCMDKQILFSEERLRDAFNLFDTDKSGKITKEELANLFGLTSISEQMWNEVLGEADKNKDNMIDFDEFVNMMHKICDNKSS
Structure (SMILES),growth inhibition [1],inhibition [2],inhibition [3],growth inhibition [4],outcome [5],outcome [6],outcome [7],outcome [8]
COc1ccc2nccc([C@@H](O)CN3CCC(NC(=O)c4ccc(CN5CCN(c6cccc(C)c6)CC5C)cc4)CC3)c2c1 (some centres not stated),86% (active),50% (active),4%,97% (active),inactive,inactive,inactive,inactive
O=C(OCC1CCN(Cc2ccccc2)C1)c1ccc(Cl)cc1 (configuration not stated),4%,-3%,3%,100% (active),inactive,inactive,inactive,inactive
CC(C)CNCc1cccc(-c2ccc(CNc3ccc(C(=O)c4ccccc4)cc3)cc2)c1,0%,10%,0%,97% (active),inactive,inactive,inactive,inactive
Cc1ccc(F)cc1-c1cc(N2CCCN(C(=O)c3ccc(Br)o3)CC2)ncn1,91% (active),0%,0%,94% (active),inactive,inactive,inactive,inactive
COc1ccc2ccccc2c1C=NNc1ccnc2ccc(F)cc12,10%,11%,-2%,87% (active),inactive,inactive,inactive,inactive
Oc1ccccc1-c1nc2cccnc2n1CCc1cccc(C(F)(F)F)c1,36%,4%,-1%,93% (active),inactive,inactive,inactive,inactive
OCC1CCN(Cc2ccc(-c3cccc(-c4nc5ccccc5[nH]4)c3)cc2)CC1,6%,21%,-1%,101% (active),inactive,inactive,inactive,inactive
CN1CCN(c2cc(-c3ccncc3)nc(-c3cccnc3)n2)CC1,98% (active),13%,3%,101% (active),inactive,inactive,inactive,inactive
COc1cccc(Nc2nc(C)cc(NC3CCN(Cc4ccccc4)CC3)n2)c1,46%,15%,8%,102% (active),inactive,inactive,inactive,inactive
Cc1ccc(NC(=O)Nc2ccc(I)c(OCCN(C)C)c2)cc1Cl,22%,11%,-4%,98% (active),inactive,inactive,inactive,inactive
CCCn1cnc2cc(C(=O)Nc3ccc(-c4cccc(CN(C)C)c4)cc3)ccc2c1=O,6%,26%,-6%,95% (active),inactive,inactive,inactive,inactive
CN1CC[C@@H](Oc2cc(NC(=O)Nc3ccccc3Br)ccc2Cl)C1,6%,26%,0%,100% (active),inactive,inactive,inactive,inactive
O=C(Nc1ccc(-c2nc3ccccc3[nH]2)cc1)c1cnc(Cl)c(Cl)c1,95% (active),11%,0%,102% (active),inactive,inactive,inactive,inactive
COc1c(C2=CCN(CCCCNC(=O)c3ccc(-c4ccc(C#N)cc4)cc3)CC2)c(C)cc2c1C(C)(C)CCC2(C)C,88% (active),18%,-2%,92% (active),inactive,inactive,inactive,inactive
COc1ccc2c(NN=Cc3ccccc3F)cc(C)nc2c1,12%,4%,2%,90% (active),inactive,inactive,inactive,inactive
Cc1ccc(Cc2cnc(CN3CCCCC3)c(O)c2)cc1,75% (active),4%,1%,93% (active),inactive,inactive,inactive,inactive
Cc1c[nH]c2cc(/C=C/C(=O)NC3CCC(CCN4CCc5ccc(C#N)cc5CC4)CC3)ccc12 (configuration not stated),59% (active),-1%,-2%,95% (active),inactive,inactive,inactive,inactive
CC1CCCCN1Cc1cccc(-c2c[nH]c3nc(NC4CCCC4)ncc23)c1 (configuration not stated),14%,-1%,-2%,93% (active),inactive,inactive,inactive,inactive
COc1cccc(NC(=O)Cn2c(C)c(C#N)c3ccccc32)c1,100% (active),16%,4%,101% (active),inactive,inactive,inactive,inactive
